The source of these data is PubChem BioAssay (NCATS).

Structures are written as SMILES. Records with an inconclusive call do not appear. The source made the active and inactive calls. Calls follow the shape of the dose curve; as a rule, active = well fitted inhibition curve with a large enough effect; inconclusive = small, poorly fitted or top-dose-only effect; inactive = flat fitted curve, though single readings scatter.

This test has as its system CP203. As to the kind of experiment: qHTS profiling for inhibitors of Plasmodium falciparum proliferation (AID 504749). Also: nearly all actives have a fitted effect of over 60% in size. The note with it: P. falciparum in erythrocytes, SYBR Green DNA, 72 h; series mostly up to 28.7 µM. An excerpt: NIH National Institute of Allergy and Infectious Diseases [NIAID] NIH Chemical Genomics Center [NCGC] MLPCN Grant: None Assay Provider: Xinzhuan Su, NIAID NCGC Assay Overview: Plasmodium falciparum is a virulent malarial parasite that kills 1-2 million people worldwide each year. Transmitted by mosquitoes, the sporozoite form of the parasite enters the blood stream to infect hepatocytes, where they become merozoites that infect red blood cells (erythrocytes). Within erythrocytes, merozoites begin a […] cycle of growth and division, after which the parasite is released to infect new red blood cells. Gametocytes, which form within erythrocytes as well, circulate in the bloodstream and are ingested by the mosquito, thereby completing the life cycle. To profile malarial isolates for differential chemical responses and to identify inhibitors of malarial growth, an assay that measures P. falciparum growth and replication within erythrocytes was employed. This assay uses a DNA binding fluorescent dye (SYBR Green) to detect parasite DNA following cell lysis. Because mature erythrocytes lack DNA, only Plasmodium-derived DNA is detected.
NCGC Assay Protocol Summary: The SYBR Green viability assay was adapted from a method described previously (Plouffe et al., 2008). For screening 3 ul culture medium was dispensed into 1536 well black clear bottom plates (Aurora Biotechnologies) using a Multidrop Combi (Thermo Fisher Scientific Inc.), 23 nL compounds in DMSO were added by a pin tool (Kalypsys), and 5 ul of erythrocytes infected with P. falciparum (0.3% parasitemia, 2.5% hematocrit final concentration) were added. The plates were incubated at 37 C in a humidified incubator in 5% CO2 for 72 h, and 2 ul lysis buffer (20 mM Tris HCl, 10 mM EDTA, 0.16% saponin, 1.6% triton X, 10X SYBR Green I supplied as 10,000X […] by Invitrogen) was added to each well. The plates were mixed for 25 sec with gentle shaking and incubated overnight at room temperature in the dark. The following morning, fluorescence intensity at 485(14) nm excitation and 535(25) nm emission wavelengths was measured on an EnVision (Perkin Elmer) plate reader. Plate reads were normalized relative to the control inhibitor (0.29 uM artemisinin) and vehicle (DMSO) wells present on each plate and then corrected by an algorithm using vehicle-only control plates at the beginning and end of the compound plate stack.
In general terms: Quantitative high-throughput screening tests each substance at several concentrations.
Turning to `O=C1Nc2ccc(Cl)cc2C(C#CC2CC2)(C(F)(F)F)O1` (centres undefined), the molecule was called inactive.

`CC(=O)CCCCn1c(=O)c2c(ncn2C)n(C)c1=O`: the outcome was inactive.

Consider `CCN(CC)CCOC(=O)c1ccc(N)cc1`, for which the result was inactive.

`O=C(NCCN1CCOCC1)c1ccc(Cl)cc1`: the outcome was inactive.

Take `CC1(C)O[C@H]2C[C@@H]3[C@H]4CCC5=CC(=O)C=C[C@]5(C)[C@@]4(F)[C@@H](O)C[C@]3(C)[C@]2(C(=O)CO)O1`: the molecule was called inactive.

Regarding `CCCCCN(C)CCC(O)(P(=O)(O)O)P(=O)(O)O`, the call was inactive.

For the molecule `COc1ccccc1N1CCN(CCCNc2cc(=O)n(C)c(=O)n2C)CC1`, the molecule was classed as inactive.

As for `CCCNC(=O)NS(=O)(=O)c1ccc(Cl)cc1`, the result was inactive.

In the case of `NCCS`, the molecule was called inactive.

`C[N+](C)(C)CCCCCC[N+](C)(C)C`: the outcome was inactive.

Turning to `CC(=O)c1ccc(S(=O)(=O)NC(=O)NC2CCCCC2)cc1`, the result was inactive.

On to `Cc1cnc(C(=O)O)c[n+]1[O-]`, for which the outcome was inactive.

With `CCN(CC)CCNC(=O)c1ccc(N)cc1`, the call was inactive.

Take `COc1ccc(Cc2nccc3cc(OC)c(OC)cc23)cc1OC`: the result was inactive.

For the molecule `CCN(CC)C(=O)c1ccc(O)c(OC)c1`, the molecule was classed as inactive.

For `CCOC(=O)O[C@]1(C(=O)OCCl)CC[C@@H]2[C@H]3CCC4=CC(=O)C=C[C@]4(C)[C@@H]3[C@@H](O)C[C@@]21C`, the molecule was classed as inactive.

As for `CCCCC1C(=O)N(c2ccccc2)N(c2ccccc2)C1=O`, the outcome was inactive.

For `O=C(O)Cc1cccc2ccccc12`, the molecule was called inactive.

In the case of `CCN1CCC[C@H]1CNC(=O)c1cc(S(N)(=O)=O)ccc1OC`, the result was inactive.

Consider `Clc1ccc(Cn2c(CN3CCCC3)nc3ccccc32)cc1`, for which the call was inactive.

In the case of `NC(N)=Nc1nc(CSCC/C(N)=N/S(N)(=O)=O)cs1`, the molecule was called inactive.

Regarding `O=C1NCC2(CCN(CCc3ccccc3)CC2)O1`, the result was inactive.

In the case of `CC(=O)N[C@@H](CS)C(=O)O`, the call was inactive.

Consider `C[C@@H](O)[C@H]1C(=O)N2C(C(=O)O)=C(S[C@@H]3CN[C@H](C(=O)N(C)C)C3)[C@H](C)[C@H]12`, for which the outcome was inactive.

Take `O=C1NC(=O)C(c2ccccc2)(c2ccccc2)N1`: the molecule was called inactive.

For `CC/C(=C(\c1ccccc1)c1ccc(OCCN(C)C)cc1)c1ccccc1`, the outcome was inactive.

Turning to `O=C(O)c1c(Cl)c(Cl)c(Cl)c(Cl)c1-c1c2cc(I)c(=O)c(I)c-2oc2c(I)c(O)c(I)cc12`, the molecule was called inactive.

For the molecule `O=c1[nH]cnc2c1ncn2[C@H]1CC[C@@H](CO)O1`, the result was inactive.

For `O=C(O)c1cc(-c2ccccc2)nc2ccccc12`, the molecule was called inactive.
